SMILES strings stand for the structures. The campaign covered roughly 360,000 compounds. About 11,000 (3.1%) were called active. Roughly 2% stayed inconclusive and do not appear here. This excerpt belongs to a sample that is enriched for actives. Unmarked numbers belong to inactive results. Rule as the data show it: active = fluorescence intensity above about 16000; inconclusive = no clear call, values can overlap the other calls; inactive = below that.

The test can be described thus: counter-screen for toxin protease inhibitors: compound fluorescence, primary screen, artefact control for toxin protease inhibitor project, biochemical, multiplex microsphere, HTS (AID 624483). The following applies: compound autofluorescence counterscreen, microsphere flow cytometry; stronger effect = higher value. Background: The purpose of a counterscreen is to sort out artefacts and off-target activity.
Regarding `Cc1nc(C(F)(F)F)ccc1C(=O)N1CCC1(C)C(=O)NS(=O)(=O)c1ccc(F)cc1F` (stereo not drawn), the fluorescence intensity was 3750.
As to `COc1cc(OC)cc(C(=O)NCC(=O)OCc2csc(-c3ccccc3)n2)c1`, the fluorescence intensity was 9780.
With `CC(C)CNC(=O)C1(C)CCCN1C(=O)CSc1ccccc1` (stereo not drawn), the fluorescence intensity was 3520.
Regarding `Cc1cc(C(=O)N2CCN(c3ccccn3)CC2)c(C)o1`, the fluorescence intensity was 21600 (active).
The result for `COc1ccc(C(O)c2nc(-c3ccc4c(c3)OCO4)cs2)cc1` (stereo not drawn) reads 2970; that for `CCOC(=O)c1c(-c2ccccc2)oc2ccc(OCC(=O)NN)cc12`, 3330; that for `CCCCNc1nc2c(c(=O)n(C)c(=O)n2C)n1Cc1cccc(OC)c1`, 4560.
The figure for `Fc1ccccc1OCCCCn1cncn1` is 5750.
Turning to `CCOC(=O)CNC(=O)CN1C(=O)CCSc2ccccc21`, the fluorescence intensity is 20800 (active).
The figure for `C[C@H]1COc2cc(N3CCSCC3)ccc2S(=O)(=O)N1` is 5560; for `COc1ccc(-c2cc(NC(C)=O)c3ncc(-c4cc(OC)c(OC)c(OC)c4)n3c2)cn1` it is 2720; for `COc1ccc(S(=O)(=O)NCCCCOc2ccc(Cl)cc2)cc1` it is 3450.
Turning to `OC1CCCN(c2ncnc3c2nnn3Cc2c(F)cccc2Cl)C1` (stereo not drawn), the fluorescence intensity is 4220.
The result for `CC(=O)NC(c1cccs1)c1cc(Br)c2cccnc2c1O` (stereo not drawn) reads 3590.
The result for `Cc1ccc(C(=O)OCC(=O)NCc2ccc3c(c2)OCO3)s1` reads 3100.
The figure for `Cc1ccc(NC(=O)CNCc2ccccn2)cc1S(=O)(=O)N(C)C` is 4460.
Regarding `Cc1ccccc1N1CC(c2nc3ccccc3[nH]2)CC1=O` (stereo not drawn), the fluorescence intensity was 20000 (active).
For the compound `COc1cc(C(=O)NCc2ccc3c(c2)cc(C)n3C)cc(OC)c1OC`, the fluorescence intensity was 3720.
The figure for `COc1ccc(NC(=O)CN(C)S(=O)(=O)c2ccccc2)cc1OC` is 16600 (active).
The figure for `Clc1ccc(C=NC23CN4CN(CN(C4)C2)C3)cc1` is 3520; for `CCOC(=O)C1CCN(C(=O)Cn2cc(C#N)c3ccccc32)CC1` it is 3760.
The result for `Cc1cc(C(=O)OCC(=O)Nc2ccccc2Cl)c(C)o1` reads 8500; that for `COCCNC(=O)C(c1ccc(C)cc1)N(C(=O)CCC(=O)Nc1ccccn1)c1cccc(C)c1` (stereo not drawn), 4510.
On to `COc1ccc(Nc2ccc3ccccc3c2)cc1`, for which the fluorescence intensity was 3980.
The result for `CN1CCN(C(=O)c2ccc(NC(=O)c3ccc(Br)o3)cc2)CC1` reads 5550; that for `Cc1ccc(C(=O)Nc2nnc(-c3ccncc3)s2)o1`, 20300 (active); that for `COc1ccc(C(=O)NC(=S)Nc2ccccc2N2CCN(S(C)(=O)=O)CC2)cc1OC`, 22100 (active).
On to `CC(Nc1nc(N2CCOCC2)nc2ccccc12)c1ccccc1` (stereo not drawn), for which the fluorescence intensity was 4260.
For `COc1ccc(C(=O)NNC(=O)c2cnccn2)cc1[N+](=O)[O-]`, the fluorescence intensity is 16500 (active).
Regarding `O=C(NCc1ccccc1Cl)c1csc([C@@H]2O[C@H](CO)[C@@H](O)[C@H]2O)n1`, the fluorescence intensity was 3690.
The result for `CCOC(=O)CSc1ccccn1` reads 2150; that for `Cc1nn(-c2ccccc2)c(Cl)c1C(=O)Nc1ccccc1`, 20900 (active); that for `CC(C)CN1CCC1(C)C(=O)Nc1ccc(OC(F)F)cc1` (stereo not drawn), 3880.
The result for `COC(=O)c1sccc1NC(=O)c1ccc(Cl)cc1` reads 2980.
With `CC1Oc2ccccc2N(Cc2cccnc2)C1=O` (stereo not drawn), the fluorescence intensity was 22000 (active).
The result for `CSc1cccc(NC(=S)N(C(C)C)C(C)c2ccccn2)c1` (stereo not drawn) reads 3430; that for `CCC1(CC)NC(=O)N(Cc2nc3ccccc3s2)C1=O`, 3380.
`C=CC[C@@H](Cc1ccc(F)cc1)C(=O)OC[C@H]1CCCN1C(=O)[C@H](CC=C)CC(=O)N(CCO)Cc1ccccc1`: the fluorescence intensity is 3800.
The figure for `O=C(CCn1c(=S)[nH]c2ccccc2c1=O)NCCCN1CCCC1=O` is 22700 (active).
`C=CCNCCCCOc1ccccc1`: the fluorescence intensity was 2600.
The figure for `CCCNC(=O)c1cc(C2CCCCN2C(=O)OC)on1` (stereo not drawn) is 3000.
For the compound `COc1ccc(C(c2nnnn2C2CCCC2)N2CCN(C/C=C/c3ccccc3)CC2)cc1` (stereo not drawn), the fluorescence intensity was 5910.
The result for `Cc1ccc(S(=O)(=O)N2CCN(c3ccccc3)CC2)cc1C` reads 4010; that for `CCCCc1c(O)nc2n(c1=O)CCS2`, 22100 (active); that for `COc1ccccc1CNC(=O)C1CCN(c2nc3ccccc3o2)CC1`, 21300 (active).
The result for `Cc1cccc(NC(=O)C2CCN(C(=O)NC3CCCCC3)CC2)c1` reads 3730; that for `CC(=O)N1Cc2cc(C(=O)NCc3cccc(F)c3)nc(-c3cccc(C4=CCCC4)c3)c2[C@H]1CCO`, 5550; that for `CN(C)S(=O)(=O)c1ccc(C(=O)NCCN=C2NS(=O)(=O)c3ccccc32)cc1`, 3720.
The result for `COc1ccc(CCN2C(=O)C(C)=C(C)C2=O)cc1OC` reads 3920; that for `O=C(CC(=O)N/N=C\c1ccc(F)cc1)NCCc1ccccc1`, 3990; that for `COc1ccc(S(=O)(=O)NC(C)C(=O)N2CCCCCC2)cc1` (stereo not drawn), 3500.
Consider `Cc1cc(C)c2nc3nc(C)cc(C)c3c(N)c2c1`, for which the fluorescence intensity is 2140.
Consider `Oc1ccc(-n2nnnc2SCc2c(F)cccc2Cl)cc1`, for which the fluorescence intensity was 3260.
With `CC(C)(C)OC(=O)N/N=C/c1ccc(C(=O)O)cc1`, the fluorescence intensity was 2640.
The figure for `CC1CCN(C(=O)c2ccc(S(=O)(=O)Cc3cc(F)ccc3F)c([N+](=O)[O-])c2)CC1` is 2510; for `COC(CNC(=O)c1ccc2c(c1)ncn2-c1cc(C)cc(C)c1)OC` it is 3480; for `Fc1ccc(/C=N/n2c(COc3ccccc3)n[nH]c2=S)cc1` it is 3650.
Consider `O=C(NCC(O)c1nc2ccccc2[nH]1)c1ccc(Br)cc1` (stereo not drawn), for which the fluorescence intensity is 5430.
The result for `CCCc1[nH]nc2c1C(c1ccc(Br)s1)C(C#N)=C(N)O2` (stereo not drawn) reads 2790; that for `CC1(C)Cc2ccccc2-c2nc(CN3CCOCC3)[nH]c(=O)c21`, 22300 (active); that for `CCOC(=O)C1CCN(S(=O)(=O)c2cc(F)ccc2OC)CC1`, 4720.
The figure for `COc1ccccc1CCNC(=O)c1cnccn1` is 16600 (active).
The figure for `COc1cc(C=C(OC(C)=O)c2ccc3c(c2)OCO3)cc(OC)c1OC` is 6370; for `O=C(COC(=O)c1n[nH]c2ccccc12)Nc1ccccc1Br` it is 3780; for `CC(C)NC(=O)C1(C)CCCCCN1C(=O)c1ccc(-c2ccccc2)cc1` (stereo not drawn) it is 3730.
With `Cc1ccc(-c2c[n+](CC(=O)Nc3ccccc3)c3n2CCC3)cc1`, the fluorescence intensity is 3860.
The figure for `CCn1c(O)c(N=NC(=O)c2cccc(S(=O)(=O)N3CCCCC3)c2)c2ccccc21` is 2120; for `COc1ccc2cc(C(=O)NCC3CCCO3)[nH]c2c1` (stereo not drawn) it is 3630; for `Cc1cc(N2CCN(Cc3ccc4c(c3)OCO4)CC2)n2ncnc2n1` it is 21200 (active).
The result for `COC(=O)c1c(C)[nH]c(C(=O)NCCc2ccc(S(N)(=O)=O)cc2)c1C` reads 3790.
In the case of `Cc1ccc2c(=O)cc(C(=O)NCCc3ccc(S(N)(=O)=O)cc3)oc2c1C`, the fluorescence intensity is 3650.
The figure for `CNC(=O)CN1C(=O)NC(c2ccccc2)(c2ccccc2)C1=O` is 4630; for `Cc1ccccc1N1C(=O)C2ON(c3ccccc3)C(c3ccncc3)C2C1=O` (stereo not drawn) it is 23600 (active); for `CC(=O)Nc1cccc(-c2ccnc3c2CC(C)(C(=O)NCc2ccccc2)O3)c1` (stereo not drawn) it is 3920.
Turning to `Cc1ccc(C)c(N2C(=O)CS/C2=N\NC(=O)c2ccccc2Cl)c1`, the fluorescence intensity is 9520.
Consider `Oc1c(Cl)cc(Cl)cc1/C=N/c1ncn[nH]1`, for which the fluorescence intensity was 4010.
Take `CC(C)Cn1cnc2c1c(=O)n(CC(=O)NN)c(=O)n2Cc1ccccc1`: the fluorescence intensity is 4610.
The result for `CCOC(=O)c1ccc(-n2c(CCC(=O)O)ccc2-c2ccccc2)cc1` reads 3600; that for `Cc1ccc2c(c1)N(CC(=O)N1CCCC(C)C1)C(=O)CO2` (stereo not drawn), 6170.
The figure for `O=C(CCCN1C(=O)c2ccccc2C1=O)Oc1ccc(Cl)cc1` is 2140.
`O=C(NC1CCCC1)c1ccc(Br)s1`: the fluorescence intensity is 17100 (active).
The figure for `O=C(CC(c1ccccc1)c1ccccc1)NCC(O)c1ccc([N+](=O)[O-])cc1` (stereo not drawn) is 3190.
The result for `CC1(Cc2ccccc2C#N)C(=O)Nc2ccc(-c3ccc4[nH]ccc4c3)cc21` (stereo not drawn) reads 3220; that for `CCOc1ccc(CCN2C(=S)N([C@@H](CC(C)C)CN3CCC[C@@H]3CN3C(=S)NC[C@@H]3Cc3ccc(O)cc3)C[C@@H]2CC(C)C)cc1`, 6060.
For `O=C(NNS(=O)(=O)c1c(F)cc(F)c(Cl)c1F)C12CC3CC(CC(C3)C1)C2`, the fluorescence intensity is 4000.
The result for `CCOc1ccc(OCc2cccc(C(=O)N(CC)CC)c2)cc1` reads 2210; that for `CC(=O)Nc1c2c(nn1-c1cccc(C)c1)CSC2`, 5830.
Consider `O=C(NC(=O)N1CCOCC1)c1ccccc1`, for which the fluorescence intensity is 9020.
As for `CCCCn1nnnc1C1(C)CCC(=O)N1Cc1ccc(OC)c(OC)c1` (stereo not drawn), the fluorescence intensity was 5290.
On to `O=C(Nc1cccc2ccccc12)c1[nH]c(-c2ccccc2)c2c1C(=O)N(C1CC1)C2=O`, for which the fluorescence intensity is 5310.
Take `CC(C)C(C)NC(=O)COc1ncnc2ccccc12` (stereo not drawn): the fluorescence intensity is 2080.
Take `C/C(=N/OC(=O)c1c(-c2c(F)cccc2Cl)noc1C)c1cnccn1`: the fluorescence intensity is 3970.
Consider `O=C(COC(=O)c1ccccc1NC(=O)c1ccco1)Nc1ccc2c(c1)OC(F)(F)O2`, for which the fluorescence intensity was 21800 (active).
Consider `Cc1cccc(CN2CCN(C3CN(Cc4cn(Cc5cc(C)cc(C)c5)nn4)S(=O)(=O)C3)CC2)c1` (stereo not drawn), for which the fluorescence intensity was 4640.
The figure for `COc1ccc(C(=O)CC(=O)c2ccc(C)cc2)c(O)c1` is 4090.
Take `O=C(CC1Nc2ccccc2NC1=O)Nc1ccccc1` (stereo not drawn): the fluorescence intensity was 3710.
`COc1ccc(-n2c(=O)[nH]c3cc(C(=O)NCCc4ccc(OC)c(OC)c4)ccc3c2=O)c(OC)c1`: the fluorescence intensity is 3790.
In the case of `CCOc1ccc(CCN2C(=S)N([C@@H](CC(C)C)CN3CCC[C@@H]3CN3C(=S)NC[C@@H]3Cc3ccc(O)cc3)C[C@@H]2Cc2ccc(O)cc2)cc1`, the fluorescence intensity was 6230.

The values are drawn from PubChem BioAssay AID624483 (NMMLSC, 2012).
